# ± gives the standard deviation. Over roughly 3,700 sequences, “pre-steady-state target cleavage rate” has its median near 0.02; the highest 2% begin near 0.23. Only a selection was taken, and the highest values are over-represented in it overall.
# System: MILI (PIWIL2) piRISC loaded with Kctd7 piRNA (26 nt)
# Test: pre-steady-state target cleavage rate (min^-1); MIWI and MILI are mouse PIWI proteins and EfPiwi is from a freshwater sponge; tags in brackets are library labels; higher = faster piRNA-guided slicing of the target
# Conditions: guide: Kctd7 piRNA 5'p-UGUUAAUCUCUCAGAGAAGGUGACAG; auxiliary factor: 500 nM mouse GTSF1
# Description: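 Cleave-'n-Seq: a library of target RNAs (target site embedded in constant flanks, ACAGCATTCCGCGTTAGTGATATCCG... 5' flank; DNA-blocked outside the site) at 0.1 nM was incubated with 1 nM active mouse MILI or MIWI piRISC (synthetic 5'-monophosphorylated piRNA guide) with or without 500 nM mouse GTSF1 at 33 °C for 1 min to 16 h. Uncleaved targets were sequenced and normalised to non-target controls, and the pooled three trials were fitted to a burst-and-steady-state model to give the pre-steady-state cleavage rate (min^-1; k3 is constrained to at most 1e-4). Sequence is the target site only; target names encode pairing extent (gX:gY) and contiguous / 1-mismatch / 2-mismatch / bulge geometry. Fits with R² ≤ 0 are excluded.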
row,Sequence,pre-steady-state target cleavage rate
1,UAGUGUGAGACCUUCUCUGAGAGAUUAACA,0.101 ± 0.0091
2,UAGUGAGUCACCUUCUCUGAGAUAUUAACA,0.115 ± 0.017
3,UAGUGACUCACCUUCUCGAGAGAUUAACA,0.02 ± 0.0065
4,UAGUGAGUCACCUUCUCUGAGAGAUUAAGA,0.219 ± 0.035
5,UAGUGACAGUGGAAGAGAGAGAGAUUGAACA,< 0.0001
6,UAGUGACACACCUUCUCUGAUGAGAUUAACA,0.00949 ± 0.0043
7,UAGUGAGUCACCUUCUGAGAGAGAUUAACA,0.074 ± 0.011
8,UAGUGUCUCACCUUCUCUGAGAGAUUUACA,0.196 ± 0.043
9,UAGUGACAGUCCUUCUCUGAGUCAUUAAGA,< 0.0001
10,UAGUGAGUCACCUUGUCUGAGAGAUUUUGA,0.0161 ± 0.0098
11,UAGUCUGUCACCUUCUCUGAGAGCUUAACA,0.148 ± 0.016
12,UAGUGUGUCACCUUCUCUGAGAGAGUUAACA,0.259 ± 0.046
13,UAGUCUGUCACCUUCCUGAGAGAUUAACA,0.0844 ± 0.028
14,UAGUGUGUCAGCUUCUCUGUGAGAUUAACA,0.0415 ± 0.0032
15,UAGUGACACACCUUCUCUGAGAGAUUUUCA,0.064 ± 0.02
16,UAGUGAGUCACCCUUCUCUGAGAGAUUAACA,0.19 ± 0.02
17,UAGUGACAGUGGAAGAGUGACAGAUUAACA,< 0.0001
18,UAGUGACUCACCUUCUGUGAGAGUUUAACA,0.0308 ± 0.01
19,UAGUGACACACCUACUCUGAGACAUUAACA,0.0243 ± 0.0072
20,UAGUGACUCACCUUCUCUGAGAGAUUAAA,0.13 ± 0.031

row,Sequence,pre-steady-state target cleavage rate
1,UAGUGAGUCACCUUCUCUGAGAGAUGUAACA,0.312 ± 0.047
2,UAGUGACUCACCUAGUCUGAGAGAUUAACA,0.0896 ± 0.0089
3,UAGUGAGUCACCUUCUCAGAGAGAUUUACA,0.0954 ± 0.024
4,UAGUGAGUCACCUUCUCUGAGAGAUUACA,0.153 ± 0.033
5,UAGUCUGUCACCUUCUCUAAGAGAUUAACA,0.138 ± 0.0097
6,UAGUGAGUCCCCUUCUCUGAGAGAUUAACA,0.214 ± 0.021
7,UAGUCUGUCACCUUCUCAGAGAGAAUAACA,0.0517 ± 0.017
8,UAGUGUGUCACCUUCUCUGAGAGUAAAACA,0.194 ± 0.057
9,UAGUGAGUCACCUUCUCUGAGAGAUAUACA,0.0915 ± 0.025
10,UAGUGACUGUCCUUCUCUGAGAGAUUAACA,0.2 ± 0.016
11,UAGUGUGUCACCUUCUCGAGAGAUUAACA,0.0644 ± 0.013
12,UAGUGACACACCUUCAGUGAGAGAUUAACA,0.0881 ± 0.016
13,UAGUGUCUCACCUUCUCUGAGAGUUUAACA,0.286 ± 0.038
14,UAGUGUGUCACCUUCUCUGAGAGUUAAACA,0.146 ± 0.049
15,UAGUGAGUCACCUUCUUUGAGAGAUUAACA,0.334 ± 0.029
16,UAGUGACAGUGGAAGAGUGAGGAGAUUAACA,< 0.0001
17,UAGUGAGUCACCUUCUCUGAGAGAUCUAACA,0.171 ± 0.035
18,UAGUGACCCACCUUCUCUGAGAGAUUAACA,0.286 ± 0.039
19,UAGUGAGUCACCUUCCUGAGAGAUUAACA,0.119 ± 0.038
20,UAGUGUGUCACCUACUCUGAGAGAUUAAGA,0.1 ± 0.023
